Active and inactive are the calls of the source.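 How the source made its calls, unless noted: active means visually confirmed hit in the image check and inhibition above 20%; inconclusive means visually confirmed hit but inhibition not above 20%; inactive means no visual hit in the image check.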
assay: reduction of polyQ htt aggregates in cells – imaging, exon1htt(103Q)mCFP cells, high-content imaging, primary screen (AID 483;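 active means visual image review flags a hit and inhibition of aggregation exceeds 20%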;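 further: compound exposure lasted 3 days before fixation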;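 on nuclei count: percent of the per-plate median nuclei count of sample wells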); settings: exon1htt(103Q)mCFP cell line, aggregate imaging, at 2 µM; inhibition of aggregation: stronger effect = higher value; nuclei count: measured here: cell count, toxicity

Structure (SMILES) | nuclei count [%] | inhibition of aggregation
CCOC(=O)N1CCN(C(=O)C2c3cc(OC)c(OC)cc3C(=O)N3CCc4ccccc4C23)CC1 (stereo not drawn) | 104 | 13.5% (inactive)
CN1CCN(S(=O)(=O)c2ccc(Sc3nnc(-c4cccs4)n3-c3ccccc3)nc2)CC1 | 104 | -9% (inactive)
COc1cc2[nH]c(=O)n(CCC(=O)N3CCc4ccccc4C3)c(=O)c2cc1OC | 94.4 | 6.9% (inactive)
CS(=O)(=O)N(CC(=O)NC1CC1)c1cccc(F)c1 | 113 | 0.3% (inactive)
O=C(NCc1ccco1)C1CCN(S(=O)(=O)N2CCC3(CC2)OCCO3)CC1 | 84.3 | 28.1% (inactive)
CC(=O)Nc1ccc(S(=O)(=O)N2CCN(C(C)CCc3ccccc3)CC2)cc1 (stereo not drawn) | 69.7 | 2.6% (inactive)
CCCn1c(SCC(=O)N2CCCc3ccccc32)nnc1-c1ccccn1 | 100 | -0.4% (inactive)
CCNS(=O)(=O)c1ccc(S(=O)(=O)N(Cc2ccccn2)C2CCCCC2)cc1 | 108 | 6.6% (inactive)
COc1ccc(-c2nnc(SCC#N)o2)cc1 | 86 | 29.7% (active)
O=S(=O)(c1ccc2c(c1)nc1n2CCC1)N1CCOCC1 | 96.3 | -0.2% (inactive)
COCc1cc(C)nc(SCC(=O)Nc2cccc(C)c2C)c1C#N | 98 | -17.5% (inactive)
O=C(CSc1nnc(-c2ccccc2Cl)n1Cc1ccco1)Nc1ccc2c(c1)OCCO2 | 88.5 | 3.4% (inactive)
CCOC(=O)CSc1nnc(CNC(=O)c2ccc(S(=O)(=O)N3CCCC3)cc2)n1C | 96.9 | 1.3% (inactive)
C=C(c1cccc2ccccc12)P(=O)(O)O | 92.8 | 18.4% (inactive)
CN=C1CC(C)(C)CC(=O)/C1=C(/O)CCC(=O)NC | 104 | 10.3% (inactive)
CC(C(=O)c1ccccc1)n1cnc2ccccc2c1=O (stereo not drawn) | 93 | 17.6% (inactive)
CN(C)C(=O)CSc1nnc([C@H](Cc2c[nH]c3ccccc23)NC(=O)OC(C)(C)C)o1 | 108 | -9.3% (inactive)
CCOC(=O)NC(=O)CSc1nnc(C)s1 | 105 | -0.4% (inactive)
CCOc1nc2ccccc2nc1NS(=O)(=O)c1ccccc1 | 126 | 6.9% (inactive)
O=C(O)C1CC(=O)N(Cc2ccccc2)C1 (stereo not drawn) | 110 | -0.4% (inactive)
CCOC(=O)C1=C(Cn2cnc3ccccc32)NC(=O)NC1c1cc(C)ccc1C (stereo not drawn) | 106 | -15.4% (inactive)
CCOC(=O)C1CCCN(C(=O)c2cc3c(C)nc4ccccc4c3o2)C1 (stereo not drawn) | 100 | 8.7% (inactive)
CCCC1CC(C)(C(=O)Cn2[nH]c(=O)ccc2=O)OC1=O (stereo not drawn) | 120 | -42.5% (inactive)
CCOc1cc(N2CCOCC2)c(OCC)cc1NC(=O)COC(=O)CCc1c[nH]c2ccccc12 | 105 | 7.9% (inactive)
CC12CN3CC(C)(CN(C1)C3c1ccc(Br)cc1)C2 (stereo not drawn) | 97.5 | 5.1% (inactive)

assay: endothelial E-selectin expression blockers – imaging, HUVEC, immunofluorescence, MLSMR starter and 10KST1 sets, primary screen (AID 487); settings: HUVEC TNFalpha-induced E-selectin immunofluorescence imaging, at 2 µM; inhibition: stronger effect = higher value; nuclei count: measured here: cell number, toxicity;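 on inhibition: signal is fraction of cell area covered by stained E-selectin grains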;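 on nuclei count: 100% = median nuclei count of all wells on the same plate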

Structure (SMILES) | inhibition | nuclei count [%]
COc1ccc(C2CC(c3ccc(Cl)cc3)Nc3nc(NC(=O)c4ccco4)nn32)cc1 (stereo not drawn) | 27.9% (inactive) | 91.8
CCn1nccc1C(=O)Nc1nccs1 | -45.2% (inactive) | 103
FC(F)(F)c1nnc2ccc(NCn3nnc4ccccc43)nn12 | 16.1% (inactive) | 94.1
O=C(NC(C(=O)c1ccccc1)n1ccc(=O)[nH]c1=O)c1ccccc1 (stereo not drawn) | -6.1% (inactive) | 104
COc1ccc(N2C(=O)C(Cl)=C(Nc3c(C)n(C)n(-c4ccccc4)c3=O)C2=O)cc1 | -23.5% (inactive) | 102
Cc1cc(C)nc(N2CCCC(C(=O)Nc3nc4ccc(S(C)(=O)=O)cc4s3)C2)n1 (stereo not drawn) | 6.8% (inactive) | 107
CCc1nnc(NC(=O)c2ccc(S(=O)(=O)NC3CCCCC3)cc2)s1 | -22.8% (inactive) | 110
CC(C)C(=O)Nc1cccc(NC(=O)c2cccnc2)c1 | -167% (inactive) | 104
CCn1c(Cc2ccccc2)nnc1SCC(=O)Nc1nc2ccccc2s1 | -24.9% (inactive) | 97.6
S=c1[nH]c2ccc(Cl)cc2[nH]1 | -78.7% (inactive) | 110
CCOc1ccc2nc(SCC#N)c(C#N)cc2c1 | 9.9% (inactive) | 114
Cc1nc(C)c(C(=O)OCC(=O)N2CCN(c3ccccc3)CC2)s1 | -18.7% (inactive) | 102
COc1ccc(C(NC(=O)c2ccco2)c2ccc(OC)c(OC)c2)cc1 (stereo not drawn) | -24.8% (inactive) | 114
Cc1nn(-c2ccccc2)c2c1C(c1c(C)[nH]c(C#N)c1C)C(C#N)=C(N)O2 (stereo not drawn) | 15.4% (inactive) | 101
CCOC(=O)N1CCN(C(=O)C2c3cc(OC)c(OC)cc3C(=O)N3CCc4ccccc4C23)CC1 (stereo not drawn) | 6.9% (inactive) | 102
CN1CCN(S(=O)(=O)c2ccc(Sc3nnc(-c4cccs4)n3-c3ccccc3)nc2)CC1 | -140% (inactive) | 142
COc1cc2[nH]c(=O)n(CCC(=O)N3CCc4ccccc4C3)c(=O)c2cc1OC | -83.3% (inactive) | 108
CS(=O)(=O)N(CC(=O)NC1CC1)c1cccc(F)c1 | -44.3% (inactive) | 113
O=C(NCc1ccco1)C1CCN(S(=O)(=O)N2CCC3(CC2)OCCO3)CC1 | 18% (inactive) | 72.6
CC(=O)Nc1ccc(S(=O)(=O)N2CCN(C(C)CCc3ccccc3)CC2)cc1 (stereo not drawn) | 1.2% (inactive) | 96.1

Structure (SMILES) | inhibition | nuclei count [%]
CCCn1c(SCC(=O)N2CCCc3ccccc32)nnc1-c1ccccn1 | -20.1% (inactive) | 113
CCNS(=O)(=O)c1ccc(S(=O)(=O)N(Cc2ccccn2)C2CCCCC2)cc1 | -3.6% (inactive) | 100
COc1ccc(-c2nnc(SCC#N)o2)cc1 | 24.6% (inactive) | 102
O=S(=O)(c1ccc2c(c1)nc1n2CCC1)N1CCOCC1 | -18.9% (inactive) | 107
COCc1cc(C)nc(SCC(=O)Nc2cccc(C)c2C)c1C#N | -62.6% (inactive) | 107
O=C(CSc1nnc(-c2ccccc2Cl)n1Cc1ccco1)Nc1ccc2c(c1)OCCO2 | -75.1% (inactive) | 107
CCOC(=O)CSc1nnc(CNC(=O)c2ccc(S(=O)(=O)N3CCCC3)cc2)n1C | -54.4% (inactive) | 122
C=C(c1cccc2ccccc12)P(=O)(O)O | 18.6% (inactive) | 99.8
CN=C1CC(C)(C)CC(=O)/C1=C(/O)CCC(=O)NC | 50.5% (inactive) | 90.9
CC(C(=O)c1ccccc1)n1cnc2ccccc2c1=O (stereo not drawn) | -0.6% (inactive) | 96.9
CN(C)C(=O)CSc1nnc([C@H](Cc2c[nH]c3ccccc23)NC(=O)OC(C)(C)C)o1 | -35.8% (inactive) | 112
CCOC(=O)NC(=O)CSc1nnc(C)s1 | -130% (inactive) | 135
CCOc1nc2ccccc2nc1NS(=O)(=O)c1ccccc1 | -10% (inactive) | 132
O=C(O)C1CC(=O)N(Cc2ccccc2)C1 (stereo not drawn) | -43.7% (inactive) | 127
CCOC(=O)C1=C(Cn2cnc3ccccc32)NC(=O)NC1c1cc(C)ccc1C (stereo not drawn) | 0.3% (inactive) | 104
CCOC(=O)C1CCCN(C(=O)c2cc3c(C)nc4ccccc4c3o2)C1 (stereo not drawn) | -91.4% (inactive) | 119
CCCC1CC(C)(C(=O)Cn2[nH]c(=O)ccc2=O)OC1=O (stereo not drawn) | -76% (inactive) | 104
CCOc1cc(N2CCOCC2)c(OCC)cc1NC(=O)COC(=O)CCc1c[nH]c2ccccc12 | -28% (inactive) | 109
CC12CN3CC(C)(CN(C1)C3c1ccc(Br)cc1)C2 (stereo not drawn) | -50.4% (inactive) | 96.1
